Measured values published in paper PMC11995724, “Antibiotic target discovery by integrated phenotypic and activity-based profiling of electrophilic fragments” (Cell chemical biology, 2025).
Out of some 3,200 compounds screened, about 110 (3.4%) showed an effect of 50% or more. What follows is part of a selection rich in strong results, with near analogues and random picks from the rest.

What follows are compounds tested on T1, V. cholerae SAD30. Conditions: relative growth, OD600, LB; 25 µM; inhibitor.
T1 construct: SAD30
Set-up: species or system S. aureus MSSA476 (TSB) or V. cholerae SAD30 (LB); 384-well bacterial growth screen at 25 uM, OD600 relative to DMSO control

Compared with `CN(C)c1nc(N2CCOCC2)ncc1NC(=O)CCl` [5-M22, 2-chloro-N-[4-(dimethylamino)-2-(morpholin-4-yl)pyrimidin-5-yl]acetamide], `O=C(CCl)Nc1cccc(S(=O)(=O)N2CCOCC2)c1` [4-P08, 2-chloro-N-[3-(morpholine-4-sulfonyl)phenyl]acetamide] is higher in “% of control remaining” value: 105.916% for the first, 121.458% for the second.

Going from `C=CC(=O)Nc1ccc(S(=O)(=O)N(C)C)c(C)c1` [2-E06, N-[4-(dimethylsulfamoyl)-3-methylphenyl]prop-2-enamide] to `C=CC(=O)Nc1cc(CC(C)(C)C)no1` [1-I19, N-[3-(2,2-dimethylpropyl)-1,2-oxazol-5-yl]prop-2-enamide], the “% of control remaining” value falls from 93.4382% to 92.9746%.

First: C=CC(=O)N(CCC(N)=O)C1CCOc2ccccc21 (stereo not shown) [3-F13, N-(2-carbamoylethyl)-N-(3,4-dihydro-2H-1-benzopyran-4-yl)prop-2-enamide]
Second: C=CC(=O)NC1(C(N)=O)Cc2ccccc2C1 [2-D15, 2-(prop-2-enamido)-2,3-dihydro-1H-indene-2-carboxamide]
The “% of control remaining” value of the first is higher: 92.0897% for the first, 88.8063% for the second.

First: Cc1cc(C(=O)CCl)c(C)n1CCc1cccs1 [10-F16, 2-chloro-1-{2,5-dimethyl-1-[2-(thiophen-2-yl)ethyl]-1H-pyrrol-3-yl}ethan-1-one]
Second: CCOc1ccc(-n2c(C)cc(C(=O)CCl)c2C)cc1 [10-K08, 2-chloro-1-[1-(4-ethoxyphenyl)-2,5-dimethyl-1H-pyrrol-3-yl]ethan-1-one]
The “% of control remaining” value of the first is higher: 110.189% for the first, 98.9675% for the second.

Compared with `C=CC(=O)Nc1sc2c(c1C(N)=O)CCCCC2` [1-F21, 2-(prop-2-enamido)-4H,5H,6H,7H,8H-cyclohepta[b]thiophene-3-carboxamide], `Cc1ccc(C(=O)c2c(NC(=O)CCl)sc3c2CCCC3)cc1` [6-A12, 2-chloro-N-[3-(4-methylbenzoyl)-4,5,6,7-tetrahydro-1-benzothiophen-2-yl]acetamide] is higher in “% of control remaining” value: 88.1913% for the first, 94.644% for the second.

Going from `CCOc1ccc(C(=O)C(C)Cl)cc1` (stereo not shown) [10-G06, 2-chloro-1-(4-ethoxyphenyl)propan-1-one] to `CCOc1ccc(C(=O)CCl)cc1` [10-F12, 2-chloro-1-(4-ethoxyphenyl)ethan-1-one], the “% of control remaining” value falls from 103.331% to 15.1179%.

Going from `CN(CCOc1ccc(Cl)cc1)C(=O)CCl` [5-D16, 2-chloro-N-[2-(4-chlorophenoxy)ethyl]-N-methylacetamide] to `CC(Cl)C(=O)N(C)CCOc1ccc(Cl)cc1` (stereo not shown) [6-C12, 2-chloro-N-[2-(4-chlorophenoxy)ethyl]-N-methylpropanamide], the “% of control remaining” value falls from 80.0252% to 74.0165%.

First: N#Cc1ccc(OC2CN(C(=O)CCl)C2)cc1 [5-K07, 4-{[1-(2-chloroacetyl)azetidin-3-yl]oxy}benzonitrile]
Second: N#Cc1ccc(C(=O)CCl)cc1 [10-F10, 4-(2-chloroacetyl)benzonitrile]
The “% of control remaining” value of the first is higher: 141.893% for the first, 0% for the second.

First: CSc1cc(C(=O)CCl)ccc1NC(C)=O [10-H08, N-[4-(2-chloroacetyl)-2-(methylsulfanyl)phenyl]acetamide]
Second: CSc1ccccc1NC(=O)CCl [4-E11, 2-chloro-N-[2-(methylsulfanyl)phenyl]acetamide]
The “% of control remaining” value of the first is lower: 25.2484% for the first, 92.3011% for the second.

Going from `O=C(CCl)COc1ccc(Cl)cc1` [10-M17, 1-chloro-3-(4-chlorophenoxy)propan-2-one] to `NC(=O)COc1ccc(C(=O)CCl)cc1` [10-M07, 2-[4-(2-chloroacetyl)phenoxy]acetamide], the “% of control remaining” value rises from 11.6891% to 49.25%.

Going from `CSc1ccccc1NC(=O)CN(C)C(=O)CCl` [4-L03, 2-chloro-N-methyl-N-({[2-(methylsulfanyl)phenyl]carbamoyl}methyl)acetamide] to `CC(c1ccccc1F)N1CCCC(NC(=O)CCl)C1=O` (stereo not shown) [5-I10, 2-chloro-N-{1-[1-(2-fluorophenyl)ethyl]-2-oxopiperidin-3-yl}acetamide], the “% of control remaining” value falls from 116.282% to 94.4836%.

Going from `O=C(CCl)Nc1ccc(Cl)c(S(=O)(=O)N2CCCCC2)c1` [4-P14, 2-chloro-N-[4-chloro-3-(piperidine-1-sulfonyl)phenyl]acetamide] to `CC(Cl)C(=O)Nc1ccc(S(=O)(=O)N2CCCCC2)cc1` (stereo not shown) [4-A12, 2-chloro-N-[4-(piperidine-1-sulfonyl)phenyl]propanamide], the “% of control remaining” value falls from 110.589% to 95.234%.

Going from `C=CC(=O)Nc1cc(C)nn1-c1ccccc1F` [2-C15, N-[1-(2-fluorophenyl)-3-methyl-1H-pyrazol-5-yl]prop-2-enamide] to `C=CC(=O)NCC(=C)c1ccccc1` [2-B09, N-(2-phenylprop-2-en-1-yl)prop-2-enamide], the “% of control remaining” value falls from 95.1365% to 87.2624%.

Going from `C=CC(=O)N1CCC(C(=O)N2CCC[C@H]2c2ncn[nH]2)CC1` [2-D12, 1-{4-[(2S)-2-(1H-1,2,4-triazol-5-yl)pyrrolidine-1-carbonyl]piperidin-1-yl}prop-2-en-1-one] to `C=CC(=O)N1CCC(C(=O)NC2CCCc3cc(F)ccc32)CC1` (stereo not shown) [2-K18, N-(6-fluoro-1,2,3,4-tetrahydronaphthalen-1-yl)-1-(prop-2-enoyl)piperidine-4-carboxamide], the “% of control remaining” value falls from 91.1223% to 78.153%.

Compared with `N#CC(=Cc1ccc2ccccc2c1)C(=O)NC(N)=O` [9-K10, {2-cyano-2-[(naphthalen-2-yl)methylidene]acetyl}urea], `N#CC(=Cc1ccccc1Cl)C(=O)Nc1cccc2ncccc12` [8-C15, 3-(2-chlorophenyl)-2-cyano-N-(quinolin-5-yl)prop-2-enamide] is lower in “% of control remaining” value: 87.0836% for the first, 75.9347% for the second.

Compared with `CC(Cl)C(=O)NC(C)(C)c1ccc(F)cc1F` (stereo not shown) [6-E21, 2-chloro-N-[2-(2,4-difluorophenyl)propan-2-yl]propanamide], `CC(Cl)C(=O)Nc1c(C(C)C)cccc1C(C)C` (stereo not shown) [4-B15, N-[2,6-bis(propan-2-yl)phenyl]-2-chloropropanamide] is lower in “% of control remaining” value: 92.9756% for the first, 91.4384% for the second.

Compared with `COCc1ncc2c(n1)CC1CCC2N1C(=O)C(C)Cl` (stereo not shown) [7-M20, 2-chloro-1-[5-(methoxymethyl)-4,6,12-triazatricyclo[7.2.1.0,2,7]dodeca-2,4,6-trien-12-yl]propan-1-one], `Cc1cc(CO[C@H]2CC[C@H](NC(=O)CCl)CC2)on1` [6-K19, 2-chloro-N-[(1r,4r)-4-[(3-methyl-1,2-oxazol-5-yl)methoxy]cyclohexyl]acetamide] is higher in “% of control remaining” value: 81.4142% for the first, 92.9756% for the second.

First: C=CC(=O)Nc1cnn(C2CCCC2)c1 [3-O21, N-(1-cyclopentyl-1H-pyrazol-4-yl)prop-2-enamide]
Second: C=CC(=O)N[C@H]1CCO[C@@H]1c1ccnn1C(C)C (racemic) [3-K05, rac-N-[(2R,3R)-2-[1-(propan-2-yl)-1H-pyrazol-5-yl]oxolan-3-yl]prop-2-enamide]
The “% of control remaining” value of the first is higher: 106.734% for the first, 98.7943% for the second.

Compared with `C=CC(=O)NCC12CC3CC(CC(C3)C1)C2` [1-F17, N-[(adamantan-1-yl)methyl]prop-2-enamide], `O=C(CCl)NCCCC1CCCCC1` [6-O05, 2-chloro-N-(3-cyclohexylpropyl)acetamide] is higher in “% of control remaining” value: 83.4081% for the first, 100.256% for the second.

Compared with `CCc1ccc(C(=O)CCl)cc1` [10-F18, 2-chloro-1-(4-ethylphenyl)ethan-1-one], `CCCc1ccc(C(=O)CCl)cc1` [10-C04, 2-chloro-1-(4-propylphenyl)ethan-1-one] is higher in “% of control remaining” value: 26.1835% for the first, 109.254% for the second.

Going from `O=C(CCl)Nc1cccc(Oc2ccccc2)c1` [4-P19, 2-chloro-N-(3-phenoxyphenyl)acetamide] to `O=C(CCl)Nc1ccc(Oc2ccccc2)cc1` [4-J09, 2-chloro-N-(4-phenoxyphenyl)acetamide], the “% of control remaining” value rises from 96.6142% to 97.6493%.

First: CSc1ccc(C(=O)CCl)cc1 [10-E07, 2-chloro-1-[4-(methylsulfanyl)phenyl]ethan-1-one]
Second: CC(=O)NCCc1ccc(C(=O)CCl)cc1 [10-N03, N-{2-[4-(2-chloroacetyl)phenyl]ethyl}acetamide]
The “% of control remaining” value of the first is lower: 0% for the first, 115.8% for the second.

First: O=C(CCl)c1ccc(Oc2ccccc2)cc1 [10-G20, 2-chloro-1-(4-phenoxyphenyl)ethan-1-one]
Second: NC(=O)CCc1ccc(C(=O)CCl)cc1 [10-I03, 3-[4-(2-chloroacetyl)phenyl]propanamide]
The “% of control remaining” value of the first is lower: 25.2484% for the first, 70.7578% for the second.

First: O=C(CCl)NC(c1ccccc1)C1CCCCC1 (stereo not shown) [6-E12, 2-chloro-N-[cyclohexyl(phenyl)methyl]acetamide]
Second: O=C(CCl)Nc1cccc(S(=O)(=O)N=C2CCCCCN2)c1 [4-D08, N-{3-[(azepan-2-ylidene)sulfamoyl]phenyl}-2-chloroacetamide]
The “% of control remaining” value of the first is lower: 79.0217% for the first, 107.656% for the second.

In the case of `O=C(CCl)N1CCN(S(=O)(=O)c2cccc([N+](=O)[O-])c2)CC1` [4-C19, 2-chloro-1-[4-(3-nitrobenzenesulfonyl)piperazin-1-yl]ethan-1-one], the “% of control remaining” value is reported as 91.0934%.
